In PubChem BioAssay (NCI) one finds growth data, which are given here for eight molecules.

Test systems include NCI-H23 lung; NCI-H226 lung; NCI-H322M lung; HOP-62 NSCLC; HOP-92 NSCLC; NCI-H522 lung; A549/ATCC NSCLC; 786-0 renal; DU-145 prostate; K-562 leukemia; MALME-3M melanoma; MDA-MB-231 breast; RXF 393 renal; SF-268 CNS; SF-295 CNS; SF-539 CNS; UACC-257 melanoma; M14 melanoma; COLO 205 colon.
Common to all, as to assay: NCI-60 one-dose screen, 48 h (100 = growth as untreated, 0 = no growth, -100 = all killed)
What all share (details): 10 µM unless noted

About 83,000 compounds went through this panel and 20% of them were active in at least one assay; those are over-represented in the sample as a whole.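 Compound tested at a single concentration for 48 hours in 96-well plates; a percent growth value below 10 was scored as active.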 Unmarked numbers belong to inactive results. Activity calls are given as the source filed them.

Turning to `CN1CCN(c2ccc3nc(/N=C/c4ccc5sc(-c6ccc([N+](=O)[O-])cc6)nc5c4)sc3c2)CC1`, the growth with NCI-H23 lung was 99.4%; in the assay with NCI-H226 lung, 97.9%; with NCI-H322M lung, 105%; in the assay with HOP-62 NSCLC it was 120%; in the assay with HOP-92 NSCLC it was 111%; in the assay with NCI-H522 lung, 95%. Moreover, the growth was 98.6% with A549/ATCC NSCLC; 101% with 786-0 renal; 106% in the assay with DU-145 prostate; 90.6% with K-562 leukemia; 96.7% with MALME-3M melanoma; 112% in the assay on MDA-MB-231 breast. Besides, the growth with RXF 393 renal was 129%; in the assay on SF-268 CNS, 111%; with SF-295 CNS, 96%; in the assay on SF-539 CNS it was 93.4%; in the assay with UACC-257 melanoma, 101%; in the assay on M14 melanoma it was 104%.
For `COC(=O)/C(=C\c1ccc(OC)cc1)C(=O)N1c2ccccc2Sc2ccccc21`, the growth in the assay on NCI-H23 lung is 72.7%; with NCI-H226 lung, 75.1%; in the assay on NCI-H322M lung, 83%; with HOP-62 NSCLC it was 64%; in the assay with HOP-92 NSCLC, 38.7%; in the assay with NCI-H522 lung it was 2.63% (active). The growth with A549/ATCC NSCLC is 56.2%; in the assay on 786-0 renal, 70.5%; in the assay on DU-145 prostate, 78.5%; with K-562 leukemia, 11.1%; with MALME-3M melanoma it was 32.9%; with MDA-MB-231 breast it was 54.2%. The growth is 47.7% in the assay on RXF 393 renal; 54.6% in the assay on SF-268 CNS; 38.8% in the assay on SF-295 CNS; 42.1% with SF-539 CNS; 65.4% in the assay with UACC-257 melanoma; 23.3% in the assay on M14 melanoma.
Consider `Cc1cc(N(CCCNc2ccnc3cc(Cl)ccc23)Cc2ccccn2)nc(N2CCOCC2)n1`, for which the growth in the assay on NCI-H23 lung was 90.4%; in the assay on NCI-H226 lung, 90.9%; in the assay on NCI-H322M lung it was 94.1%; with HOP-62 NSCLC, 85.2%; with HOP-92 NSCLC, 66.6%; with NCI-H522 lung, 74.7%. The growth is 86.4% in the assay with A549/ATCC NSCLC; 86% with 786-0 renal; 113% with DU-145 prostate; 67.8% with K-562 leukemia; 89.8% with MALME-3M melanoma; 95.2% in the assay on MDA-MB-231 breast. The growth in the assay on RXF 393 renal is 77.3%; in the assay with SF-268 CNS it was 83.3%; in the assay with SF-295 CNS, 92.9%; in the assay on SF-539 CNS, 91.4%; in the assay on UACC-257 melanoma, 101%; with M14 melanoma, 95.7%.
Turning to `COc1ccc(-n2ncn(CCCCCCn3cnn(-c4ccc(OC)cc4)c3=O)c2=O)cc1`, the growth in the assay on NCI-H23 lung was 82.9%; in the assay with NCI-H226 lung, 80.3%; in the assay with NCI-H322M lung, 88.4%; in the assay with HOP-62 NSCLC, 89.5%; in the assay with HOP-92 NSCLC it was 89.4%; with NCI-H522 lung, 76.3%. Also, the growth in the assay on A549/ATCC NSCLC is 96.7%; with 786-0 renal it was 96.7%; in the assay on DU-145 prostate, 101%; in the assay with K-562 leukemia, 72.7%; in the assay with MALME-3M melanoma, 95.7%; in the assay with MDA-MB-231 breast, 87.4%. Also, the growth in the assay on RXF 393 renal was 98.2%; with SF-268 CNS it was 91.4%; in the assay on SF-295 CNS it was 93.6%; in the assay with SF-539 CNS, 91.7%; with UACC-257 melanoma, 101%; in the assay on M14 melanoma, 97.5%.
With `Cc1c(C(=O)O[C@H]2[C@@H]3[C@H](C)CC[C@H]3[C@]3(C)O[C@@]2(C2CCCCC2)C[C@H]3OC(=O)CO)ccc2ccccc12`, the growth with NCI-H23 lung is 35.2%; in the assay with NCI-H226 lung, 30.5%; in the assay with NCI-H322M lung, 70.5%; with HOP-62 NSCLC, 29.7%; in the assay with HOP-92 NSCLC, 10.9%; with NCI-H522 lung, 19.6%. In addition, the growth with A549/ATCC NSCLC is 30.2%; in the assay on 786-0 renal, 9.76% (active); in the assay on DU-145 prostate, 58.7%; in the assay with K-562 leukemia, 7.53% (active); in the assay with MALME-3M melanoma, 42.3%; in the assay on MDA-MB-231 breast, 33.2%. In addition, the growth with RXF 393 renal was -31.7% (active); in the assay with SF-268 CNS it was 16%; in the assay with SF-295 CNS, 36.8%; in the assay with SF-539 CNS, 65.6%; in the assay on UACC-257 melanoma, 39.8%; in the assay with M14 melanoma, 36.2%.
Regarding `Cc1nc(Nc2ccc(NC(=S)Nc3ccccc3)cc2)nc2nc(Nc3ccc(S(=O)(=O)O)cc3)[nH]c(=O)c12`, the growth in the assay with NCI-H23 lung was 95.8%; in the assay on NCI-H226 lung, 123%; with NCI-H322M lung it was 122%; with HOP-62 NSCLC it was 105%; in the assay on HOP-92 NSCLC, 75.7%; in the assay with NCI-H522 lung it was 86.9%. Moreover, the growth in the assay with A549/ATCC NSCLC is 111%; with 786-0 renal, 103%; in the assay on COLO 205 colon, 113%; in the assay with DU-145 prostate it was 145%; in the assay with K-562 leukemia, 71%; in the assay with MALME-3M melanoma it was 104%. Besides, the growth in the assay with MDA-MB-231 breast was 94.4%; in the assay on SF-268 CNS, 106%; in the assay with SF-295 CNS it was 113%; in the assay with SF-539 CNS, 132%; in the assay with UACC-257 melanoma, 136%.
For the molecule `Cc1cc(-c2noc(C(F)(F)F)n2)ccc1N1CCN(c2cc(C(=O)N(C)C)no2)CC1`, the growth in the assay on NCI-H23 lung is 55.6%; in the assay on NCI-H226 lung, 55.8%; with NCI-H322M lung, 101%; with HOP-62 NSCLC, 68.1%; with HOP-92 NSCLC, 63.5%; in the assay on NCI-H522 lung, 57%. For the same molecule, the growth is 67.3% in the assay with A549/ATCC NSCLC; 80.4% with 786-0 renal; 85.2% in the assay on DU-145 prostate; 33.1% with K-562 leukemia; 78.5% in the assay with MALME-3M melanoma; 69.6% with MDA-MB-231 breast. In addition, the growth was 105% in the assay with RXF 393 renal; 82.2% with SF-268 CNS; 49.8% in the assay on SF-295 CNS; 86.1% with SF-539 CNS; 54% in the assay with UACC-257 melanoma; 81.5% with M14 melanoma.
`COc1ccc(Oc2nc(Nc3ccc(N4CCOCC4)nc3)ncc2NC(=O)c2cc(OC)cc(OC)c2)cc1`: the growth is 97.9% in the assay with NCI-H23 lung; 65% with NCI-H226 lung; 88% with NCI-H322M lung; 82.6% with HOP-62 NSCLC; 82.8% in the assay with HOP-92 NSCLC; 52.1% in the assay on NCI-H522 lung. The growth in the assay on A549/ATCC NSCLC is 84.6%; in the assay with 786-0 renal, 67.4%; in the assay on DU-145 prostate, 89.6%; in the assay with K-562 leukemia, 49.8%; with MALME-3M melanoma it was 107%; in the assay with MDA-MB-231 breast, 81.9%. Also, the growth in the assay with RXF 393 renal is 58.6%; in the assay with SF-268 CNS, 82.2%; in the assay on SF-295 CNS, 83.7%; in the assay on SF-539 CNS it was 78.2%; in the assay on UACC-257 melanoma it was 89.7%; with M14 melanoma it was 72.8%.
